# The list is not random: actives were taken first. Their share in the collection is about 8.1%.
# Sfp PPTase inh: inhibitors of Bacillus subtilis Sfp phosphopantetheinyl transferase | Biochemical Sfp PPTase activity, qHTS | Potency, µM, inactives show largest response in the series, negative = inhibition, usual class: inhibitors | 310,000 tested, 3.5% active;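 note: the enzyme is Sfp with the accession as filed and its product quenches rhodamine fluorescence; 0% = enzyme reaction without inhibitor and -100% = no enzyme wells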
#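 Fluorescence-quenching assay: 15 nM Sfp-PPTase preincubated 15 min at room temperature with compound, then 5 uM rhodamine-CoA and 12.5 uM BHQ-2-labelled YbbR peptide added. Fluorescence (ex 525/em 598 nm) read at start and after 30 min; difference gives rate.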
# Gal4-VP16 FLuc: Gal4-VP16 reporter inhibition counter-screen. AID 2546. Potency, µM (series often up to 53.6 µM), for inactives: top-dose activity, negative = inhibition, hits mostly inhibitors. 310,000 tested, 3.5% active. Drosophila S2 Gal4-VP16 UAS-luciferase, luminescence, 20 h;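 note: Gal4-VP16 expression switched on by copper sulfate through the metallothionein promoter; % is set by controls: 0 for no effect and ±100 for the full control effect; nearly all actives have a fitted effect of over 50% in size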
# PINK1 expr mod: changes PINK1 expression; PINK1 immunofluorescence, high-content cytometry, 24 h; Potency, µM (titrated, usually from 76.6 µM), for the others: top-dose activation (PINK1 increase), usual class: activators; 410,000 tested, 0.2% active; active = well fitted activation curve with a large enough effect; inconclusive = small, poorly fitted or top-dose-only effect; cell line not stated here; note: % of control where 0% means no effect; nearly all actives have a fitted effect of over 65% in size
#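 Stable cell line treated 24 h with compounds at 5 concentrations (CCCP controls), then fixed and immunostained for PINK1 plus nuclear and cell stains; PINK1 immunofluorescence quantified by laser-scanning microplate cytometry.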
# Epigenetic derep: regulators of epigenetic silencing causing reporter derepression in mouse cells | AID 1865 | murine LDR cells, GFP reporter derepression, 30 h | Potency, µM (highest dose often 53.9 µM), inactives show at the highest dose GFP activation, hits mostly activators | 280,000 tested, 0.2% active; note: % of control where 0% means no effect; nearly all actives have a fitted effect of over 60% in size
#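 Murine LDR cells carrying a silenced, genomically integrated CMV-driven GFP reporter were exposed to compound for 30 hours at 37 C. After PBS washes, GFP-positive cells (20–120 um objects) were counted by laser-scanning microplate cytometry.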
# RORg inh: ROR gamma (mouse) transcription inhibition | P51450 | Drosophila S2 Gal4-RORgamma UAS-luciferase reporter, 20 h | Potency, µM (top dose mostly 53.6 µM), for inactives: at the top dose activity change, negative = inhibition, hits mostly inhibitors | 310,000 tested, 5.4% active; note: % is set by controls: 0 for no effect and ±100 for the full control effect; nearly all actives have a fitted effect of over 60% in size
# Target sequence (P51450 whole entry, looked up, the tested form may be a part): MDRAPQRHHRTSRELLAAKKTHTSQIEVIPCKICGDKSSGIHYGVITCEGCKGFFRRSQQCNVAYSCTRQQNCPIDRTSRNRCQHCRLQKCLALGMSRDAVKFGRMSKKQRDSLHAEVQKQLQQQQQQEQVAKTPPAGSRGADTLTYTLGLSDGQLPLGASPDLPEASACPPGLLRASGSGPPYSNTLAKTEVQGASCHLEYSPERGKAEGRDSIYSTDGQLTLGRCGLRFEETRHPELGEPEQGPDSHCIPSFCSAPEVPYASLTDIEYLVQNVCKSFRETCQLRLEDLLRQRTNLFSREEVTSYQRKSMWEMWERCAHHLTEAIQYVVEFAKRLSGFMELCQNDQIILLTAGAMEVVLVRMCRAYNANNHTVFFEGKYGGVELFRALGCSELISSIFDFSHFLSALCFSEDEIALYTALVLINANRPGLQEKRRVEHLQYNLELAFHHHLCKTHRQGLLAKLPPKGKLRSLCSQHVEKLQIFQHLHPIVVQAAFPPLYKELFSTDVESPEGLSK
#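 Compounds are pin-transferred onto Drosophila Schneider cells expressing a copper-inducible Gal4–ROR gamma transactivation domain fusion. After 1 hr, copper sulfate is added to 700 uM final; luciferase is read 20 hr later.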
# ClpP mod: qHTS Assay for Activators of ClpP; AID 651965, 2013; ATP-dependent Clp protease proteolytic subunit (Bacillus subtilis (strain 168)), P80244; 340,000 tested, 1.9% active; purified B. subtilis ClpP, FRET peptide cleavage, 20 min; Potency, µM (highest dose often 57.5 µM), inactives show top-dose activity change, negative = active; active = well fitted falling curve with a large enough effect; inconclusive = small, poorly fitted or top-dose-only effect; inactive = no such curve, though single readings can be large or run the other way; note: the source files actives as falling curves though it sought activators and does not explain the sign; nearly all actives have a fitted effect of over 65% in size
# Target sequence (P80244 whole entry, looked up): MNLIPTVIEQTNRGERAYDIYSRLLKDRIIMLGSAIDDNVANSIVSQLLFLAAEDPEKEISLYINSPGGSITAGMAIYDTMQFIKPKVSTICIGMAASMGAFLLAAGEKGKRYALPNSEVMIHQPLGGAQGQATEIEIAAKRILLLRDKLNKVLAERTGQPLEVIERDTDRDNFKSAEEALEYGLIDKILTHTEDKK
#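 Buffer: 100 mM Tris/HCl pH8, 100 mM KCl, 0.05% low protease BSA, 2.5% glycerol, 0.01% Tween-20. ClpP 10 microg/mL final; 20 min RT; delta FRET normalized to ADEP and DMSO controls.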
# Active calls of the source: *; ? = inconclusive; · = not tested or not shown; ! = not confirmed by another sample; [ ] = another dose, or the depositor's remark. Unless noted, calls come from the whole dose curve; as a rule, active = well fitted curve in the direction sought with a large enough effect; inconclusive = small, poorly fitted or top-dose-only effect, or another doubt; inactive = no such curve, though single readings can be large; an effect the other way counts as inactive or inconclusive. Potency is the fitted concentration of half-maximal effect.
SMILES,Sfp PPTase inh,Gal4-VP16 FLuc,PINK1 expr mod,Epigenetic derep,RORg inh,ClpP mod
O=C(/C=C1\C(=O)Nc2ccccc21)/C=C1\C(=O)Nc2ccccc21,1.4µM*,10µM*,9%,?,13µM*,-6%
CCN(CC)c1ccc2cc(C(C)=O)c(=O)oc2c1,0%,-4%,0%,2%,25%,1%
O=c1[nH]c2ccc(S(=O)(=O)N3CCN(Cc4ccccc4)CC3)cc2[nH]c1=O,14%,-10%,3%[38.3 µM],-2%,5%,28µM*
CC(C)C=O,·,6%,·,·,12%,·
O=C(Nc1cc(Cl)cc(Cl)c1)c1ccc(F)c(S(=O)(=O)NC2CCCC2)c1,·,·,?,1%,·,-10%
Cc1cccc(OCC(=O)Nc2cc(NC(=O)COc3cccc(C)c3C)cc(C(=O)O)c2)c1C,5%,·,-1%,·,·,0%
O=C1ON=C(c2ccccc2)/C1=C/c1ccco1,50µM*,0%,-1%,-1%,8%,0%
N#C/C(=C\c1cc([N+](=O)[O-])c(N2CCOCC2)cc1N1CCOCC1)c1nc2ccccc2[nH]1,-1%,-6%,2%,2%,?,-2%
O=[N+]([O-])c1ccc(N2CCN(c3ccc(O)cc3)CC2)cn1,56µM*,4%,0%,·,31%,-2%
N#CCCCS(=O)(=O)c1nnnn1C1CCCCC1,6%,-8%,·,-1%,16%,·
COc1ccc(/C=C2\SC(=S)N(CCCC(=O)N3CCCCC3CCO)C2=O)cc1 (stereo not drawn),-11%,3.5µM*,1%,·,2.2µM*,-1%
COc1ccnc(CSC(N)=Nc2cccc(C(F)(F)F)c2)c1,?,13µM*,1%,?,6.3µM*,-21%
CCCC(=O)C1=C(c2ccc(C)cc2)N(C(=O)CCC)n2cnnc2S1,·,·,1%,5%,·,-3%
CCc1ccc(/C=C\C(=O)N2CCc3ccccc3C2)cc1,-4%,?,0%,0%,10µM*,-5%
Cc1ccc(C(=O)NC(=S)N2CC(C)OC(C)C2)cc1[N+](=O)[O-] (stereo not drawn),4%,0.71µM*,7%[38.3 µM],0%,0.4µM*,0%
COc1ccc(-n2c(-c3ccco3)n[nH]c2=S)cc1,-19%,?,0%,1%,10%[10 µM],?
c1cncc(OC2CCN(Cc3ccc4c(c3)CN(Cc3nc5ccccc5s3)CCO4)CC2)c1,·,·,0%,·,·,·
Clc1ccccc1-c1nnc(-c2ccccc2Cl)o1,1%,-1%,·,0%,-19%,-4%
C(=N\Nc1nc2ccccc2[nH]1)/c1ccc2ncccc2c1,-24%,-28%,3%,3%,-44%,·
COc1ccc(-c2nc3cc(C(C)C)ccc3o2)cc1NC(=O)c1ccccc1[N+](=O)[O-],·,·,4%,1%,·,-3%
NS(=O)(=O)c1ccc(NC(=S)NCc2ccc(Cl)cc2)cc1,22µM*,-13%,0%,-1%,44%,-6%
COCCNC(=S)NCCc1ccc(Cl)cc1Cl,11%,-26%,6%,1%,6.3µM*,2%
COc1ccc2oc(-c3ccc(C)c(NC(=O)CSc4ccc(Cl)cc4)c3)nc2c1,-11%,17%,1%,0%,15%,11µM*!
O=C(CCc1ccccc1)NCCCNC(=O)CCc1ccccc1,·,·,1%,·,·,2%
Cc1cccc(NCc2ccc(O)c3ncccc23)c1,-5%,?,17%,12%,6.3µM*,·
SMILES,Sfp PPTase inh,Gal4-VP16 FLuc,PINK1 expr mod,Epigenetic derep,RORg inh,ClpP mod
CCN1c2ccccc2NC2C1C(C(C)=O)C(=O)N2c1ccc(Cl)cc1 (stereo not drawn),-7%,-1%,5%[38.3 µM],25µM*,-39%,-1%
CCc1cccc(-n2c(=O)c3cccnc3n2CC(=O)Nc2ccccc2C(=O)OC)c1,·,·,1%,6%,·,4%
CC(C)C[C@@H](CN=[N+]=[N-])N1CCN(CCc2ccccc2)CCC1=O,·,·,·,·,·,-23%
COc1ccccc1CNC(=O)CSCc1nc(-c2ccc(OC)c(OC)c2)oc1C,·,·,-1%,-1%,·,?
COC(=O)c1ccc2nc(NC(=O)C(C)C)sc2c1,11%,-27%,7%,1%,?,·
Cc1cc(=O)n2[nH]c(N)c(N=Nc3ccccc3F)c2n1,8%,11%,-2%,2%,10µM*,0%
CC(C)(C)c1ccc(C(=O)NNC(=S)NC(=O)c2cccnc2)cc1,9%,?,-3%,·,2.8µM*,·
c1ccc2oc(SCc3cn4ccsc4n3)nc2c1,50µM*,7%,4%,-3%,-26%,-8%
COc1ccc(C2CC(c3ccccc3)Oc3c(C)ccc(C)c32)cc1 (stereo not drawn),-25%,1%,·,·,7%,·
CCCN(CC1CC1)C(=S)Nc1ccc(Oc2ccccc2)cc1,13%,8.9µM*,18%,0%,13µM*,-1%
Cc1ccccc1C(=O)NC(=S)NCCc1ccccc1,5%,?,7%,-2%,7.9µM*,1%
C=CCN(CC=C)S(=O)(=O)c1ccc(C(=O)Nc2nnc(CSC)o2)cc1,21%,2.8µM*,3%,0%,0.56µM*,0%
COc1ccccc1-n1c(N)c(C(=O)NCC2CCCO2)c2nc3ccccc3nc21 (stereo not drawn),8%,2%,-1%,1%,-36%,25µM*
COc1c(C)cccc1C(=O)Nc1ccc(Cl)c(-c2nc3cc(C)ccc3o2)c1,·,·,5%,0%,·,25µM*
COc1ccc(Cl)cc1NC(=S)NCCSc1ccc(C)cc1,?,5µM*,?,1%,6.3µM*,1%
C=CCn1c(-c2ccccc2)c[nH]c1=S,79µM*,?,3%,1%,-29%,?
O=C(O)c1cc(-c2ccc(-c3ccc(F)cc3)o2)nc2ccccc12,3.5µM*,?,-1%,·,?,4%
CCn1c(C)[n+](CCCS(=O)(=O)[O-])c2cc(Cl)c(Cl)cc21,-5%,-3%,-3%,-1%,10%,1%
CCCn1nnnc1NC(=O)c1cc(Br)ccc1OC,6%,5.6µM*,1%,-3%,3.2µM*,0%
C=CCc1c(C)nc(-c2ccccc2)nc1Nc1ccc(O)cc1,-15%,-26%,3%,-3%,-12%,-3%
O=C(NCc1ccco1)c1nn2c(C(F)(F)F)cc(-c3cccs3)nc2c1Cl,21%,-13%,·,8%,-12%,0%
COc1ccc(N2CCN(C(=O)c3cnn(-c4ccc(F)cc4)c3-n3cccc3)CC2)cc1,·,·,-1%,-2%,·,-1%
O=C(O)c1ccc(N2C(=O)/C(=C/C=C/c3ccccc3)SC2=S)cc1,6%,-8%,3%,-2%,4%,1%
CC12C=C(/C=C/c3ccc(Br)cc3)C(C)(C1)C(c1ccc(Br)cc1)CC2=O (stereo not drawn),-3%,11%[10 µM],·,1%[10.1 µM],0%[10 µM],·
COc1cccc(C2=Nn3c(nnc3-c3cc(OC)ccc3OC)SC2)c1,-16%,-5%,·,·,23%,·
